Source: PubChem (National Center for Advancing Translational Sciences (NCATS))
RECQ1 inh = qHTS Assay for Inhibitors of RecQ-Like Dna Helicase 1 (RECQ1). RECQ1 DNA unwinding, red fluorescence kinetic read. Potency, µM (doses to about 57.3 µM), inactives show at the highest dose activity, negative = inhibition, most hits filed as inhibitors. actives 0.54% (n = 240,000). AID 2549, 2010;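 note: plate controls were vehicle for no effect and no enzyme for full effect; nearly all actives have a fitted effect of over 30% in size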
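RECQ1T1 50 nM; forked duplex (20 bp + 30-nt ss tails) 200 nM, ATP 2 mM final; pH 8.0, 2 mM MgCl2, 2.5 ug/ml poly(dI-dC); 15 min compound preincubation; discontinuous kinetic read over 2 h at RT.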
APEX1 inh = qHTS Assay for Inhibitors of the Human Apurinic/apyrimidinic Endonuclease 1 (APE1) | actives 0.35% (n = 350,000) | DNA repair nuclease/redox regulator APEX1 (Homo sapiens), P27695 | Potency, µM (top dose mostly 65.8 µM), for inactives: top-dose activity change, negative = inhibition, usual class: inhibitors | recombinant APE1, TAMRA/BHQ-2 abasic DNA cleavage fluorescence | AID 2517, 2012;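 note: plate controls were vehicle for no effect and reference inhibitor for full effect; nearly all actives have a fitted effect of over 55% in size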
Target sequence (P27695 whole entry, looked up): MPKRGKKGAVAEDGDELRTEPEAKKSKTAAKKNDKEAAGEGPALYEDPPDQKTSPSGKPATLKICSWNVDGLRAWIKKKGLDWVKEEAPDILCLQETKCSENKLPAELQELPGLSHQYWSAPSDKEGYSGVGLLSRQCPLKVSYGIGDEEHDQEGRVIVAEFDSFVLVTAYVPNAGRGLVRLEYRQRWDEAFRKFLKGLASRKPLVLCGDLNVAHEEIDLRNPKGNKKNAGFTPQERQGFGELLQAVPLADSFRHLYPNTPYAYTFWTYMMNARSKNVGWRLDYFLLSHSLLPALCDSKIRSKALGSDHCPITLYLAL
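Step 1: APE1 (0.75 nM) with compound, 15 min RT. Step 2: add 50 nM fluorophore/quencher THF duplex. Step 3: three fluorescence reads 60 s apart (525/598 nm); read 3 minus read 1 = reaction progress.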
BLM inh = qHTS Assay for Inhibitors of Bloom's syndrome helicase (BLM) | recombinant BLM DNA unwinding, fluorescence dequenching | Potency, µM (doses to about 56.1 µM), for the others: at the highest dose activity change, negative = inhibition, usual class: inhibitors | actives 0.2% (n = 350,000) | RecQ-like DNA helicase BLM (Homo sapiens), P54132;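 note: plate controls were vehicle for no effect and no enzyme for full effect; nearly all actives have a fitted effect of over 35% in size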
TR SRC2 fluor cs = Total Fluorescence Counterscreen for Inhibitors of the Interaction of Thyroid Hormone Receptor and Steroid Receptor Coregulator 2; TRb/SRC2 Texas Red total fluorescence interference; Potency, µM (doses to about 106 µM), inactives show at the top dose fluorescence change, negative = quenching; actives 0.29% (n = 280,000); AID 1479, 2009; active = well fitted curve in either direction with a large enough effect; inconclusive = small, poorly fitted or top-dose-only effect
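Human TRb ligand-binding domain at 0.6 uM with 20 nM Texas Red SRC2 peptide in Tris buffer containing 1 uM T3 and 5% DMSO, incubated with compound 5 h at ambient temperature. Total fluorescence (555/632 nm) calculated as parallel + 2 × perpendicular.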
GoLoco inh red = qHTS Assay for Inhibitors of RGS12 GoLoco Motif Activity (Red Fluorophore); Guanine nucleotide-binding protein G(i) subunit alpha-1 (Homo sapiens), P63096; Gai1:RGS12 GoLoco peptide FP, rhodamine, 10 min; Potency, µM (doses to about 61.6 µM), inactives show at the top dose activity, negative = inhibition, hits mostly inhibitors; actives 0.44% (n = 230,000); AID 880, 2007; active = well fitted inhibition curve with a large enough effect, not every such curve was filed as active; inactive = no such curve, though single readings can be large or run the other way; note: nearly all actives have a fitted effect of over 30% in size
Target sequence (P63096 whole entry, looked up): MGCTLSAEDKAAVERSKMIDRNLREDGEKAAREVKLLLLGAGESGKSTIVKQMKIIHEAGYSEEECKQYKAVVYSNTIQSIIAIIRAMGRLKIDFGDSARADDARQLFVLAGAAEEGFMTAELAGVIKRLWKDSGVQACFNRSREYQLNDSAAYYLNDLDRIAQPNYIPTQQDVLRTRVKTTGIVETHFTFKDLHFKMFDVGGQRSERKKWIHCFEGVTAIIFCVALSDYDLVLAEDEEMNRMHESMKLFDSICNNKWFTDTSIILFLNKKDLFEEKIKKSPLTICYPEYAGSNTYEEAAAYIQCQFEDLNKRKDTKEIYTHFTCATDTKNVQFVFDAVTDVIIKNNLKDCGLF
TRb-SRC2 inh = qHTS for Inhibitors of the Interaction of Thyroid Hormone Receptor and Steroid Receptor Coregulator 2 | Thyroid hormone receptor beta (Homo sapiens), P10828 | TRbeta-SRC2 peptide binding, fluorescence polarization; receptor liganded with 1 µM T3 | Potency, µM (series often up to 106 µM), without a hit: at the highest dose activity change, negative = inhibition, most hits filed as inhibitors | actives 0.065% (n = 280,000) | AID 1469, 2008;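 note: plate controls were bound peptide for no effect and peptide without receptor for full effect; nearly all actives have a fitted effect of over 50% in size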
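TRb LBD 0.6 uM + Texas Red SRC2 peptide 20 nM, 1 uM T3, Tris buffer w/ 5% DMSO; compound pinned, 5 h RT; FP read ex 555/em 632; normalized to unbound and bound controls.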
* marks the source's active call; other numbers are inactive results; i = inactive; ? = inconclusive; . = no result shown; ! = repeats disagree; [ ] = remark or other dose. Sampled rows, rich in hits. Any-hit rate of the full collection: about 0.9%. Unless noted, calls come from the whole dose curve; as a rule, active = well fitted curve in the direction sought with a large enough effect; inconclusive = small, poorly fitted or top-dose-only effect, or another doubt; inactive = no such curve, though single readings can be large; an effect the other way counts as inactive or inconclusive. Unless noted, % is set by controls: 0 for no effect and ±100 for the full control effect; potency is the fitted concentration of half-maximal effect.

SMILES	RECQ1 inh	APEX1 inh	BLM inh	TR SRC2 fluor cs	GoLoco inh red	TRb-SRC2 inh
COc1ccc([C@H]2Oc3cc(O)cc(O)c3C(=O)C2[C@@H]2C(=O)c3c(O)cc(O)cc3O[C@@H]2c2ccc(OC)cc2)cc1 (stereo partly specified)	-11%	-6%	?	-22%	17%	?
CCc1cccc(CC)c1NC(=O)Cn1nnc2sc(-c3ccccc3)cc2c1=O	.	.	-5%	-1%	.	-3%
CC#CCN1c2ccccc2[C@]23C[C@@H](C(=O)OC)N(S(=O)(=O)CCCC)C2=NC(C(=O)OC)=C(C(=O)OC)[C@H]13	-17%[11.5 µM]	11%[12.4 µM]	-4%[12.4 µM]	-2%[11.2 µM]	-9%[14.2 µM]	4%[11.2 µM]
COc1ccc(Cl)c(Cn2cnc3c(cnn3C(C)(C)C)c2=O)c1	.	19%	.	.	.	.
O=C1OC(c2ccc3c(c2)OCO3)=N/C1=C\c1ccc(C(=O)O)cc1	.	4.2µM*	1%	.	.	.
CCCCN(CCCC)CCCNC(=O)c1cc(-c2ccc(Cl)s2)nc2ccccc12	.	.	-11%	0.79µM*[quencher]	.	-10%
O=C(O)c1cccc(NC(=O)c2cccc(S(=O)(=O)Nc3cccc(F)c3)c2)c1	.	.	2%	0.32µM*[quencher]	.	?
COCCN(C(=O)COC(=O)Cc1coc2cc3c(cc12)CCC3)c1c(N)n(Cc2ccccc2)c(=O)[nH]c1=O	.	9.5µM*	.	.	.	.
COc1ccc(OC)c(NC(=O)CN2C(=O)c3ccccc3Sc3ccc(C(=O)N4CCCC4)cc32)c1	.	.	2%	794µM*[quencher]	.	-20%
Cc1ccc(OCc2cc(=O)n3ccsc3n2)c(NC(=O)c2ccco2)c1	.	.	-5%	1%	.	-11%
CCc1ccc(NCc2cc3ccc(OC)cc3n(CC(=O)Nc3ccccc3OC)c2=O)cc1	.	.	-7%	-1%	.	1%
CC(=O)N1c2ccccc2C2(O)N=C(C)SC12 (stereo unspecified)	1%	-2%	-3%	1%	7.9µM*	2%
O=C1C2C3C=CC(C3=C(c3ccccc3)c3ccccc3)C2C(=O)N1Cc1ccccc1 (stereo unspecified)	1%	4%	0%	1%	14µM*	6%
CCCCCn1ccc(=N)cc1	-3%	-5%	11%	1%	13µM*	7%
O=C1c2ccccc2C(=O)C12OC2c1cccc2ccccc12 (stereo unspecified)	3%	-8%	18µM*	6%	-2%	-1%
CSc1nsc(/C=C/Nc2ccc(C(=O)O)cc2)c1C#N	-6%	?	28µM*	-1%	15%	4%
Cc1ccnc(NS(=O)(=O)c2ccc(NC(=O)Cc3ccc(F)cc3)cc2)n1	.	-6%	1%	.	.	.
CC(C)Nc1nc(C#N)nc(Nc2ccccc2)n1	-13%	-1%	-14%	.	.	.
COc1ccc(Cl)cc1NC(=O)CSc1nc(NS(=O)(=O)c2ccccc2)cc(=O)[nH]1	.	11%	-6%	.	.	.
CCc1ccc(S(=O)(=O)/N=C2\C=C(Nc3ccc(C(=O)O)cc3)C(=O)c3ccccc32)cc1	.	-15%	25µM*	.	.	.
CCn1c(/C=C/Nc2ccccc2)[n+](CC)c2ccc(Cl)cc21	-2%	3%	-4%	-4%	-3%	7%
Cc1ccc(S(=O)(=O)/N=C2\C=C(Nc3ccc(O)cc3)C(=O)c3ccccc32)cc1	.	-28%	.	.	.	.
COC(=O)N1C(/C=C/c2ccc3c(c2)OCO3)=Cc2ccccc2C1CC(C)=O (stereo unspecified)	i[11.5 µM]	-9%[12.4 µM]	2%[12.4 µM]	0%[11.2 µM]	3%[14.2 µM]	7%[11.2 µM]
CNC1=C(Br)C(=O)c2ccncc2C1=O	0%	?	14µM*	-9%	2%	-4%
Cc1ccc(NC(=O)CSCn2nnc3c(=O)[nH]c(Cc4ccc(F)cc4)nc32)c(C)c1	.	.	-19%	0.32µM*[quencher]	.	-8%
SMILES	RECQ1 inh	APEX1 inh	BLM inh	TR SRC2 fluor cs	GoLoco inh red	TRb-SRC2 inh
Cc1ccc(S(=O)(=O)c2cc3c(=O)n4ccccc4nc3n(Cc3ccco3)c2=N)cc1C	-8%	-1%	?	1%	8%	-5%
COC(=O)\C(C(C)=O)=C(/C=C/C=C/C=C/N(C)C)N(C)C	25µM*	7.9µM*	-16%	9%	142%	-15%
Cc1cc(NC(=O)CCCn2c(C)c3cnn(-c4ccccc4)c(=O)c3c2C)ccc1Br	.	.	-12%	-1%	.	5%
Cc1ccc(N=Cc2cc(Cc3ccccc3Cl)cc([N+](=O)[O-])c2O)c(O)c1	?	-10%	16µM*	?	227%	-7%
Cc1ccc(C)c(S(=O)(=O)Nc2ccc3oc(C)c(C(=O)O)c3c2)c1	.	13µM*	-5%	.	.	.
Cc1nn(C)c(Oc2ccccc2)c1/C=N/OCc1ccc(C(=O)OC(C)(C)C)cc1	.	.	.	-1%[201 µM]	.	-5%[201 µM]
COc1ccc2c(c1)O[C@H](c1ccc3c(c1)OCO3)[C@@H](OC(=O)NS(=O)(=O)c1ccc(C)cc1)C2=O	-5%	-2%	-4%	-4%	0%	5%
COc1ccc(C(=O)CSc2ccc(-c3ccco3)nn2)cc1	-23%	-2%	-21%	-6%	8%	-1%
O=C1COc2ccc(-c3cc(-c4ccccc4)c4c(n3)-c3ccccc3OC4)cc2N1	.	.	-7%	3%	.	6%
CCn1c(SCC(=O)Nc2cc(C)on2)nnc1-c1ccc(S(=O)(=O)N2CCCC2)cc1	i	1%	-1%	-1%	5%	1%
CCOc1ccc(S(=O)(=O)Nc2cc(SCC(=O)O)c(O)c3ccccc23)cc1	.	9%	?	.	.	.
CCOC(=O)c1ccc(N2CCN(c3cccc(Cl)c3)CC2)c(NC(=O)Nc2ccc(Cl)cc2)c1	.	.	-10%	-2%	.	-6%
Cc1ccc(/C=N/Nc2cc(C)nc(NCc3ccccc3)n2)cc1	-17%	2%	-14%	4%	-3%	-2%
Cc1ccc(CNc2nc3nc(C)c(Cl)c(C)n3n2)cc1	.	.	-2%	8%	.	-6%
N#C/C(=C\c1c[nH]c2ccccc12)C(=O)c1ccc(O)c(O)c1	11µM*	?	.	-15%	-7%	7%
N#CC1=C2SCN(Cc3ccco3)CN2C(=O)CC1c1ccccc1F (stereo unspecified)	-13%	6%	-16%	-2%	-15%	-23%
CC(=O)c1ccc(N2CCN(C(=O)Nc3ccc(F)cc3)CC2)cc1	-11%	0%	-1%	1%	2%	-1%
